# Assay results from PubChem BioAssay (NCI).
# Compounds without any hit were thinned out: in the full panel of roughly 83,000, 20% have a hit.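 How to read the values: 0–100, growth inhibition (40 = 60% inhibited); 0, no net growth; -100 to 0, cell death (-40 = 40% of starting cells died; -100 = all dead).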 A number with no mark means an inactive call. Active and inactive are the calls of the source.
# Tested on: HT29 colon
# Experiment: NCI-60 one-dose screen, 48 h (100 = growth as untreated, 0 = no growth, -100 = all killed)
# Conditions: 10 µM unless noted
# Method: Growth inhibition of the HT29 human tumor cell line is measured as a screen for anti-cancer activity. Cells are grown in 96 well plates and exposed to the test compound for 48 hours. Compounds are tested at a single concentration, which is 10^-5 M for most compounds. The reported endpoint is percent growth (GI% or GIPRCNT), where numbers from 0 - 100% represent growth inhibition, and numbers from -100% - 0 represent cell death. For example, a value of 40 represents 60% growth inhibition. A value of 0 means no net growth occurred over the course of the experiment. A value of -40 indicates 40% of cells at the beginning of the experiment died by the end of the experiment. A value of -100 means all cells are dead at the end of the experiment.
# NCI-60 Human Tumor Cell Lines Screen was performed using the standard one-dose NCI protocol, which is described in more detail at https://dtp.cancer.gov/discovery_development/nci-60/default.htm.
# Compounds with GIPRCNT values below 10 were considered active. Activity score was based on GIPRCNT using the following formula: […]
# Score is 0 for GIPRCNT values of 100 or above, 50 for GIPRCNT values of 0, and 100 for GIPRCNT values of -100.
row,SMILES,growth
1,O=C(NNc1ccccc1)OCc1ccccc1,97.7%
2,Cc1nc([N+](=O)[O-])c(Sc2nncc(-c3ccccc3)n2)n1C,84.5%
3,O=C1c2ccccc2C(=O)c2c(O)c(Cl)cc(O)c21,39%
4,COc1ccc(NC(=O)/C(=C/N2C(=O)/C(=C/c3ccc(OC)c(OC)c3)NC2=S)C(C)=O)cc1,92.8%
5,CCCCCCCCCCCC[N+]1(CCCCCCCCCCCC)CCCC(C)C1 (stereo not given),-91.8% (active)
6,CCCCCCCCCCCCN1C(C)=CS/C1=C\C=C\c1scc(C)[n+]1CCCCCCCCCCCC,11%
7,O=[N+]([O-])c1ccc(N2CCN(Cc3ccccc3)CC2)c2c1no[n+]2[O-],-70.4% (active)
8,CCOC(=O)NC(/C=C/c1ccccc1)NC(=O)OCC,101%
9,Nc1ccc(-c2ccc(N)c(S(=O)(=O)O)c2)cc1S(=O)(=O)O,109%
10,COc1ccc2c(c1OC)OCC(CN(C)C)C2=O (stereo not given),73.3%
11,N=C1C=C(N)C(=O)c2ccccc21,-38.8% (active)
12,Cc1cc(=O)oc2cc(O)cc(O)c12,107%
13,O=[N+]([O-])CC(O)c1ccccc1 (stereo not given),113%
14,c1ccc(-c2cccc(-c3ccccn3)n2)nc1,26%
15,Oc1ccc(Br)cc1Sc1cc(Br)ccc1O,116%
16,O=C1C=CC(=O)N1c1cc(Cl)c(Cl)cc1Cl,101%
17,O=C1/C(=C/c2ccccc2)CCC/C1=C\c1ccccc1,30.5%
18,Cc1cc(C)c(C#N)c(Sc2nc(C)c([N+](=O)[O-])c(C)c2C#N)n1,35.8%
19,Cc1cccc2c(N)c3ccccc3nc12,-7.57% (active)
20,COC(=O)c1ccc(=O)c2nc3/c(=C/O)c(O)cc(=O)c3[nH]c12,29.4%

row,SMILES,growth
1,O=C1C=CC(=O)c2c(O)c(CO)c(CO)c(O)c21,60%
2,CC(C)(C)c1ccc(O)c(-c2ccccc2)c1,107%
3,O=C(c1ccccc1)c1cc2ccccc2oc1=O,113%
4,CC1(C)N=c2cc3c(cc2N1c1ccc(Cl)cc1)=Nc1ccccc1N3c1ccc(Cl)cc1,60.4%
5,CC1=CC(=NC(=O)CBr)C=C/C1=N\S(=O)(=O)c1ccccc1,39.9%
6,NC(=S)Nc1ccc2c(c1)Cc1ccccc1-2,87.8%
7,CCN(CC)c1ccc(/C=C\C(=O)c2ccc(NC(C)=O)cc2)cc1,39.5%
8,c1ccc(-c2cc3cc4ccccc4cn3c2)cc1,105%
9,O=[n+]1c2ccccc2n([O-])c2cc(Cl)ccc21,74.1%
10,Nc1nc(-c2ccccc2)nc(N)c1N=O,14.5%
11,C[C@@]1(CO)[C@H](O)CC[C@@]2(C)[C@H]1CC[C@H]1C[C@@H]3C[C@@]12CC[C@@]3(O)COC(=O)CN,38.7%
12,Oc1ccc2ccccc2c1N=Nc1ccccn1,20.9%
13,Cc1cc(C(=O)c2ccc(Cl)cc2)ccc1O,99.1%
14,O=C1C=CC(O)=CC1=P(c1ccccc1)(c1ccccc1)c1ccccc1,103%
15,CC1(C)CCCC2=C1C(=O)N(SC(Cl)(Cl)Cl)C2=O,93.5%
16,CCCCCCCCCCCCCCCCCC[S+](C)CC (stereo not given),4.75% (active)
17,COc1ccc2nc3cc(Cl)ccc3c(NCCCCCN3CCCCC3)c2c1,-41.3% (active)
18,CCCCCCCCCCCC[S+](C)CC(=O)[O-] (stereo not given),44.7%
19,Nc1cccc2cccc([N+](=O)[O-])c12,106%
20,S=C1SCN(Cc2cccs2)CN1Cc1cccs1,97.2%
